Results on 40 compounds are retold here after PubChem BioAssay (EPA / NIEHS).

Activity calls are given as the source filed them. Rule for the calls: active = hit-call score of the fitted dose curve at least 0.9, where 1 is the maximum; inactive = score below 0.9.

Read-out in the assay: growth arrest and DNA damage 45 (GADD45G), GADD45G (gene 10912)
Briefly: LTEA_HepaRG_GADD45G: Life Technologies and Expression Analysis (LTEA) Assay for growth arrest and DNA damage 45 (GADD45G) using HepaRG (AID 2283499). The settings on record: mRNA level, 48 h; actives raise or lower the signal. The method, then: LTEA_HepaRG is a cell based, multiplexed-readout assay that uses HepaRG, a human liver cell line, with measurements taken at 48 hours after chemical dosing on a 96-well plate.LTEA_HepaRG_GADD45G is one of 102 assay component(s) measured in the LTEA HepaRG cell culture assay. It is a marker of Cell proliferation, survival, death.Data from the assay component LTEA_HepaRG_GADD45G was analyzed into 1 endpoint. This assay endpoint, LTEA_HepaRG_GADD45G, was analyzed with bidirectional fitting relative to DMSO as the negative control and baseline of activity. Using a type of inducible reporter, measures of mRNA induction for gain or loss-of-signal activity can be used to understand regulation of transcription factor activity. To generalize the intended target to other relatable targets, this assay endpoint is annotated to the mutagenicity response intended target family, where the subfamily is Cell proliferation, survival, death.
A total of 1060 chemcials from the ToxCast library were tested in eight-point concentration-response experiments. Cell culture and cytotoxicity assays were conducted at Thermo Fisher Scientific's Custom Services facility (Madison, WI). A single lot of human HepaRG cells (Thermo Fisher Scientific, Frederick, MD) was used for the cell culture experiments. 96-well format collagen type I coated plates of human HepaRG cells were prepared using established methods. Briefly, cryopreserved HepaRG cells were thawed, plated at a density of approximately 100,000 cells/well in HepaRG Thaw, Plate, and General Purpose media (HPRG770, Thermo Fisher Scientific), and incubated for 48 hours. 0.5% DMSO was selected as vehicle control to balance the requisite need of DMSO in HepaRG cultures to maintain differentiation (for example, baseline metabolism, proportions of hepatocytes vs. cholangiocytes), while enabling further hepatic receptor pathway activation (for example, PXR and CAR) in response to chemical exposure. 48 hours after plating, the culture medium was replaced with HepaRG Serum-Free Incudtion Media. Cells were exposed to each test chemical in duplicate and maintained in CO2 incubators for another 48 hours. Chemical plates were thawed to room temperature and 200x concentrations of treatment groups were prepared. 8-point conentration-reponse curves were made with the highest exposure at 100 uM, followed by half-log dilutions, all in 0.5% DMSO. Each test plate contained variouse controls, induction positive controls (1mM phenobarbital), cytotoxicity positive controls ([…] aflatoxin B1), vehicle controls (0.5% DMSO), and total lysis controls (0.5% DMSO). Cell morphology images were taken using an Essen IncuCyte FLR automated microscope, with six 96-well plates imaged in about 24 minutes. Images were captured and exported and JPEG files. Spent culture media was transfered to black-well plates for the LDH assay, and remaining media was sorted at -80 C for later use. Cells were treated with RLT buffer and frozen until shipped for gene expression analysis. Total RNA was isolated from the cell suspension in 75 uL of Buffer RLT (Qiagen, Germantown, MD 20874) by Quintiles/Expression Analysis (Durham, NC) using a custom isolation procedure. Total RNA from each plate well was transferred to a preamplification plate. Fluidigm's 96.96 Dynamic ArrayTM (Fluidigm, Amsterdam, the Netherlands) technology was used for gene expression analyses by quantitative reverse transcription polymerase chain reaction (qRT-PCR, performed by Quintiles/Expression Analysis, Durham, NC)89. Standard TaqManTM Assays (Applied Biosystems/ThermoFisher Scientific, Foster City, CA) were used to assess the expression of 93 genes selected based on their selectivity and sensitivity to important hepatic receptors known to be modulated by environmental chemicals; importance in human hepatocyte functionality; and hepatotoxicity. […]
As for `Cc1c(C(=O)O)c(O)cc2c1C(=O)c1c(O)c([C@@H]3O[C@H](CO)[C@@H](O)[C@H](O)[C@H]3O)c(O)c(O)c1C2=O`, the call was inactive.

Turning to `COC(=O)c1ccc(O)cc1`, the outcome was inactive. Turning to `CN[C@H]1CC[C@@H](c2ccc(Cl)c(Cl)c2)c2ccc(S(N)(=O)=O)cc21`, the AC50 was 71.1 µM (active). Consider `O=c1[nH]cc(F)c(=O)[nH]1`, for which the compound was classed as inactive. Take `CN1CCN(Cc2cc(-c3ccc4[nH]c(=O)oc4c3)co2)[C@@H](c2ccc(F)cc2)C1`: the AC50 is 71.9 µM (active). On to `CCCCCCCCCCC`, for which the compound was classed as inactive. As for `Cc1nc(-c2ccc3c(c2)CCN(CCC2CCC(NC(=O)/C=C/c4ccc(F)cc4)CC2)CC3)no1` (stereo not given), the compound was classed as inactive. On the same count and under the same terms, the result for `Cc1ccc(C)c(C)c1` reads “inactive”; that for `C1CCC(SSC2CCCCC2)CC1`, “inactive”; that for `Cc1ccc(N(C)C)cc1`, “inactive”. Same read-out and setting: the result for `COc1cc(C=O)ccc1O` reads “inactive”. Regarding `CCCCC(CC)COC(=O)CC(C(=O)OCC(CC)CCCC)S(=O)(=O)O` (stereo not given), the AC50 was 87 µM (active). With `CC(=O)OCCOCCOCCOC(C)=O`, the outcome was inactive.

With `CCOc1ccc2c(c1)C(C)=CC(C)(C)N2`, the call was inactive. Turning to `Cc1ccc(C)c(O)c1C`, the compound was classed as inactive. Same read-out and setting: the entry for `C[Si]1(C)O[Si](C)(C)O[Si](C)(C)O[Si](C)(C)O1` is “inactive”.

Take `Cc1cccc(Nc2cc(Cl)nc(SCC(=O)O)n2)c1C`: the compound was classed as inactive. Turning to `Cc1ccc(Cl)cc1`, the outcome was inactive. As for `CCOC(=O)C(C)(C)Oc1ccc(Cl)cc1`, the compound was classed as inactive. Same read-out and setting: the entry for `C=CCc1ccc(O)c(OC)c1` is “inactive”; for `NCCO` it is “inactive”; for `OC[C@@H](O)[C@@H](O)[C@H](O)[C@H](O)CO` it is “inactive”. Turning to `CCCCCCCCCCCCCO`, the call was inactive. On the same count and under the same terms, the result for `CNC(=O)[C@H]1O[C@@H](n2cnc3c(NCc4cc(Cl)ccc4OCc4cc(C)no4)ncnc32)[C@H](O)[C@@H]1N` reads “inactive”.

Turning to `NC(=O)Cn1c(=O)cc(CCN2CCN(c3nccc4sccc34)CC2)c2ccc(F)cc21`, the half-maximal activity concentration (AC50) is 83.8 µM (active). Turning to `COc1cc(-c2nc(NC(=O)c3cc4cc(C)cc(C)c4n3CC(=O)O)sc2CCC2CCCCC2)c(OC)cc1Cl`, the half-maximal activity concentration (AC50) was 3.17 µM (active). For the compound `CCCCCCCCCCCC(=O)OC`, the result was inactive.

Consider `CC(=O)C(C)=CC1C(C)=CCCC1(C)C` (stereo not given), for which the outcome was inactive. Still for that read-out and setting: the entry for `CCNc1cccc(C)c1` is “inactive”; for `CCCCCCCCCCCCCCCCCC(=O)O` it is “inactive”.

As to `CCCCCCCCCCO`, the outcome was inactive. As for `COc1cc(S(=O)(=O)O)c(C)cc1N=Nc1c(O)ccc2cc(S(=O)(=O)O)ccc12`, the call was inactive.

`CCOC(=O)CCC(=O)OCC`: the compound was called inactive. As for `Cc1cc(NC(=O)C(=O)O)cc(C)c1Oc1ccc(O)c2c1CCC2`, the call was inactive.

Take `CCCCCCCCCCCCCCCC`: the result was inactive.

On to `COc1ccc2c(c1)c(CC(=O)O)c(C)n2C(=O)c1ccc(Cl)cc1`, for which the outcome was inactive.

With `CC=Cc1ccc(O)c(OC)c1`, the result was inactive. Still for that read-out and setting: the entry for `CC1(C)NC(=O)NC1=O` is “inactive”; for `CCCCCCCC=O` it is “inactive”; for `Cc1cccc([N+](=O)[O-])c1C` it is “inactive”.
